From PubChem BioAssay (NCI)
Compounds without any hit were thinned out: in the full panel of roughly 79,000, 15% have a hit. No stated cut-off is given here; in the data, active means growth inhibition above about 70%; inactive means the rest.

How the values were obtained:
[1] = NCI Yeast Anticancer Drug Screen. Data for the rad50 strain (AID 155);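 further: 0% = growth of vehicle-only cultures of the same strain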; conditions: S. cerevisiae rad50 strain growth inhibition; at 50.0 µM; active compounds read high
Outline: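 Inhibition values express reduced yeast growth in compound-treated cultures relative to vehicle-treated controls.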

[2] = NCI Yeast Anticancer Drug Screen. Data for the mec2-1 strain (AID 157); conditions: S. cerevisiae mec2-1 strain, at 50.0 µM, active compounds read high
Outline: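 Test agents were screened against the mec2-1 yeast strain, with defined DNA repair or cell cycle alteration. Growth was scored as inhibition against vehicle-only controls.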

[3] = NCI Yeast Anticancer Drug Screen. Data for the sgs1 mgt1 strain (AID 161);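 further: 0% = growth of cultures given vehicle only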; conditions: S. cerevisiae sgs1 mgt1 strain, at 50.0 µM, active compounds read high
Outline: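 Inhibition of yeast growth, normalised to vehicle-treated controls, is reported for a strain bearing genetic alterations in DNA damage repair.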

[4] = NCI Yeast Anticancer Drug Screen. Data for the cln2 rad14 strain (AID 165);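 further: 0% = growth equal to vehicle treated cultures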; conditions: S. cerevisiae cln2 rad14 strain, at 50.0 µM, active compounds read high
Outline: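 Growth of compound-exposed yeast (cln2 rad14 genotype) measured and expressed as inhibition relative to vehicle.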

[5] = NCI Yeast Anticancer Drug Screen. Data for the bub3 strain (AID 167); conditions: S. cerevisiae bub3 mutant strain, at 50.0 µM, active compounds read high
Outline: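 Steps: expose the mutant yeast strain to compound; grow alongside vehicle-treated cultures; measure growth; express inhibition against the vehicle cultures.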

[6] = NCI Yeast Anticancer Drug Screen. Data for the mlh1 rad18 strain (AID 175); conditions: S. cerevisiae mlh1 rad18 strain growth inhibition; at 50.0 µM; active compounds read high
Outline: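 In this whole-cell yeast screen, a strain with altered DNA damage repair is challenged with compound, and its growth is measured against matched vehicle-treated controls.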

Measured: growth inhibition

CC(C)(C)/C(=N\[N+](C)(C)C)c1ccccc1
inactive: [1] 7.85% | [2] 6.4% | [3] 0.4% | [4] -1.3% | [5] 6.8% | [6] 10.6%

Cc1cccc(/C=C/C(=O)C(C)CN(C)C)c1 (stereo unspecified)
inactive: [1] 41.4% | [2] 15.6% | [3] 63% | [4] 30.4% | [5] 28.6% | [6] 39.5%

CC1(C(=O)O)C(=O)Oc2c1c1ccccc1c1ccccc21 (stereo unspecified)
inactive: [1] 15.3% | [2] 10.7% | [3] 0.75% | [4] 10.8% | [5] 16.3% | [6] 27.5%

CCC[CH2][Ge]([Cl])([Cl])[CH2]CCC
inactive: [1] 28.6% | [2] 30.8% | [3] 30.9% | [4] 14.9% | [5] 40.9% | [6] 33.4%

O=c1c(=[n+]2ccc(=C([O-])c3ccccc3)cc2)/c(=N/S(=O)(=O)c2ccccc2)c(=O)c2ccccc12
inactive: [1] 19.2% | [2] 33.1% | [3] 39.8% | [4] 7% | [5] 12.8% | [6] 26.4%

CCCCCCCCCCCCCC(=O)CC
inactive: [1] 56.3% | [2] -3.35% | [3] 17.9% | [4] 19.1% | [5] 12.4% | [6] 21.9%

CN(C)CCCN1C=CC(=C2C(=O)c3ccccc3C2=O)C=C1
inactive: [1] 3.1% | [2] 20.8% | [3] 10.3% | [4] 34.9% | [5] 8.5% | [6] -0.95%

Clc1cc2nnn(C3CCCCO3)c2cc1Cl (stereo unspecified)
inactive: [1] 9.75% | [2] -3.05% | [3] -23.4% | [4] -12.3% | [5] -0.9% | [6] 14.4%

COC(=O)c1nn(-c2ccccc2)c(=O)cc1N=[N+]=[N-]
inactive: [1] -31% | [2] -5.2% | [3] -39.2% | [4] -12.8% | [5] -14.2% | [6] -54.4%

CS(=O)(=O)OCCOc1ccccc1
inactive: [1] 1.15% | [2] -0.45% | [3] 0.95% | [4] -32% | [5] 9.15% | [6] 8.05%

CC(O)COc1ccc(Cl)cc1Cl (stereo unspecified)
inactive: [1] 27.1% | [2] -10.2% | [3] 45.6% | [4] 9.6% | [5] 8.35% | [6] 26.6%

O=C1C2=C(CCCC2)Nc2cccc3ncn1c23
inactive: [1] -25.9% | [2] -39% | [3] -56.8% | [4] -20.4% | [5] -38.4% | [6] -40.2%

COc1ccc(C(=O)CCl)c(O)c1OC
inactive: [1] -4.95% | [2] 5.95% | [3] -5.6% | [4] 14.8% | [5] 5.7% | [6] 11.8%

COc1cc(-c2ccc(N=C=O)c(OC)c2)ccc1N=C=O
inactive: [1] -4% | [2] -27.4% | [3] 9.8% | [4] -5.7% | [5] 29.9% | [6] -8.15%

c1cc2c3c(c1)ccc1cccc(c13)C2
inactive: [1] 39.6% | [2] -26.2% | [3] 12.8% | [4] 11.9% | [5] 24.6% | [6] 27.1%

CCCCCCCCOC(=O)c1cc([N+](=O)[O-])c(Sc2ncnc3nc[nH]c23)c([N+](=O)[O-])c1
inactive: [1] 32% | [2] 30% | [3] 25.9% | [4] 11.8% | [5] 16.1% | [6] 24.2%

CCOc1ccc(NC(C)=O)c([N+](=O)[O-])c1
inactive: [1] -7.05% | [2] -1.25% | [3] 21% | [4] 9.45% | [5] -3.35% | [6] 2.55%

CC(=O)COc1cccc2ccccc12
inactive: [1] -1.15% | [2] -3.1% | [3] -2.05% | [4] -36.4% | [5] -23.8% | [6] -2.35%

CCN1CCCC(Cl)C1 (stereo unspecified)
inactive: [1] 12.8% | [2] -41% | [3] 14.7% | [4] -0.5% | [5] -12.4% | [6] 5.95%

O=C(C=c1sc(=CC(=O)c2ccccc2)s1)c1ccccc1
inactive: [1] -3.5% | [2] -4.35% | [3] 14.7% | [4] -41.3% | [5] 2.1% | [6] -35.6%

CNCc1cccc(OC)c1OC
inactive: [1] -1.05% | [2] -5.4% | [3] -2.35% | [4] -0.6% | [5] 16.2% | [6] -2.7%

C1=CC(=C(c2ccccc2)c2ccccc2)C=C1
inactive: [1] -17.1% | [2] -16.9% | [3] -4.5% | [4] -19.2% | [5] -2.75% | [6] -1.9%

CCOC(=O)C1=CC(C)(C(=O)OCC)Nc2c(nc(SC)[nH]c2=O)N1 (stereo unspecified)
inactive: [1] -30.9% | [2] -24.7% | [3] -14.7% | [4] 9.05% | [5] -11.8% | [6] 2.5%

CC(=O)OCC1OC(n2c(N)c(C#N)c(-c3ccccc3)c(C#N)c2=S)C(OC(C)=O)C(OC(C)=O)C1OC(C)=O (stereo unspecified)
inactive: [1] 13.4% | [2] 11.2% | [3] -21.9% | [4] -8.8% | [5] -14.7% | [6] -60.2%

COC(=O)[C@H]1[C@H]2C[C@@H]3c4[nH]c5ccccc5c4CCN3C[C@H]2C[C@@H](OC(=O)c2cc(OC)c(OC)c(OC)c2)[C@@H]1OC
inactive: [1] 15.8% | [2] -7.35% | [3] 17.1% | [4] 5.6% | [5] 18.5% | [6] 17.3%

COC(=O)Cc1nc2ccccc2[nH]c1=O
inactive: [1] -1.15% | [2] -3.25% | [3] -10.3% | [4] -29.2% | [5] -16.8% | [6] -5.7%

Cc1cc(C)c(Cc2c(C)cc(C)cc2C)c(C)c1
inactive: [1] 14.8% | [2] -25.6% | [3] 7.25% | [4] -2.85% | [5] 23.9% | [6] 13.9%

Cc1ccc2nc(CN(CCO)CCO)cc(=O)n2c1
inactive: [1] 34.4% | [2] 4.95% | [3] 40.5% | [4] 4% | [5] 26.6% | [6] 28.4%

C=C(C)COC(OCC(=C)C)C(C)C
inactive: [1] 26.4% | [2] 3.05% | [3] 3.45% | [4] 9.35% | [5] 22.2% | [6] 12.2%

CN1CC(c2ccccc2)=Cc2c1ccc(N)c2N=N
inactive: [1] -13.3% | [2] -29.2% | [3] -0.3% | [4] 15.6% | [5] 12.8% | [6] 0.15%

CCCC12C=C(OC)C(=O)C=C1OC(c1cc(OC)c(OC)c(OC)c1)C2C (stereo unspecified)
inactive: [1] -14.8% | [2] -23.4% | [3] -18.8% | [4] -4.45% | [5] -6.8% | [6] -13.4%

COC(=O)C1C(=O)CC(C)(O)C(C(=O)OC)C1c1ccc(N(C)C)cc1 (stereo unspecified)
inactive: [1] -10.5% | [2] 19.9% | [3] 7.7% | [4] 53% | [5] 15.1% | [6] -25.4%

COc1ccc(N2N=NN(C(C)C)/C2=C(/Cl)c2nnnn2-c2ccc(OC)cc2)cc1
inactive: [1] 25.8% | [2] 42.9% | [3] 33.8% | [4] 19.1% | [5] 24.9% | [6] 39.3%

COc1ccc(Nc2nc(NNC(=O)Cc3ccccc3)nc(NNC(=O)c3ccncc3)n2)cc1
inactive: [1] 8.5% | [2] 20.1% | [3] 30.1% | [4] 19.2% | [5] 27.2% | [6] 30.4%

CC(=O)c1cccc(C(=O)O)c1
inactive: [1] -17.4% | [2] 1.95% | [3] -11.7% | [4] -29.7% | [5] -2.35% | [6] -4.3%

NC(N)=NCCCCNCCCN=C(N)N
inactive: [1] -23.2% | [2] -42.8% | [3] 1.55% | [4] 3.35% | [5] -16.4% | [6] -15.7%

[Cl][Tb]([Cl])[Cl]
inactive: [1] 16.4% | [2] 8% | [3] 31.8% | [4] 40.1% | [5] 37.2% | [6] 29%

C=C(C)C1CCC2(C=O)CCC3(C)C(CCC4C5(C)CCC(O)C(C)(C)C5CCC43C)C12 (stereo unspecified)
inactive: [1] 25.9% | [2] 37% | [3] 25.1% | [4] 15.8% | [5] 26% | [6] 20.8%

CCCCOc1cc(C(=O)O)ccc1[N+](=O)[O-]
inactive: [1] -10.7% | [2] -19.4% | [3] -10.3% | [4] -5.75% | [5] -19.2% | [6] -3.1%

CCOc1ncnc2ccc(Cl)cc12
inactive: [1] -8.65% | [2] -3.7% | [3] -4.45% | [4] -18.1% | [5] 0.65% | [6] 0%

COC(=O)/C=C(C)/C=C/C1OC(C)OCC1O (stereo unspecified)
inactive: [1] 7.55% | [2] 2.3% | [3] -3.65% | [4] -8.55% | [5] -5.45% | [6] 5.5%
